# Measurements taken from the supplement of paper PMC8728848.
# The sample as a whole holds a higher share of the strongest signals than the screen did.
# B1: Epa19 (Candida glabrata) (protein)
# chain: MGSSHHHHHHSSGLVPRGSHMASSKDPTRFPIGCSPQVLKTQPGLAVKLYSYGHPVPGCSYITYQYPDFPRSGYKKERKLADITGVNGKIDIDLKPNDPCRVLTGHLPSNYNYPDTLTYTNFTMILYGYFQPKVTGYHTFNLEADDLLFMNLGAGNAFDCCKAESTLDNFGNYQSYSLWGSDYAKANITVFLVSGVYYPIRLFYVNRDNNAVIDFSFTTEFDKEKVHDFTSYFFSASDGEQCPGSV
# Assays:
# Test in all cases: glycan array binding signal (z-score within array); higher = stronger binding
# Conditions in all cases: glycan notation: IUPAC condensed, linker removed
# Fuc(a1-2)Gal = target: Fuc(a1-2)Gal
# How it was run: (§1)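 Glycan array binding is given as a within-array Z-score, which can be read as non-binding when negative. The arrays, 3228 of them, came from the Consortium for Functional Glycomics database and were retained only where the protein sequence was available. Z-scores were averaged across arrays of the same protein sequence at different concentrations or buffers and across linkers.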
# [1] = target: Fuc(a1-2)Gal(b1-3)GlcNAc(b1-2)Man(a1-3)[Fuc(a1-2)Gal(b1-3)GlcNAc(b1-2)Man(a1-6)]Man(b1-4)GlcNAc(b1-4)GlcNAc
# How it was run: as §1
# [2] = target: Fuc(a1-2)Gal(b1-3)GlcNAc(b1-3)[Gal(b1-4)GlcNAc(b1-6)]Gal(b1-4)Glc
# How it was run: as §1
# [3] = target: Fuc(a1-2)Gal(b1-4)Fuc(a1-3)]GlcNAc(b1-2)Man(a1-3)[Fuc(a1-2)Gal(b1-4)[Fuc(a1-3)]GlcNAc(b1-2)Man(a1-6)]Man(b1-4)GlcNAc(b1-4)GlcNAc
# How it was run: as §1
# Fuc(a1-2)Gal(b1-4)GlcNAc = target: Fuc(a1-2)Gal(b1-4)GlcNAc
# How it was run: as §1
# Fuc(a1-2)[Gal(a1-3)]Gal = target: Fuc(a1-2)[Gal(a1-3)]Gal
# How it was run: as §1
# [4] = target: Fuc(a1-2)[Gal(a1-3)]Gal(b1-4)GlcNAc(b1-2)Man
# How it was run: as §1
# [5] = target: Fuc(a1-2)[GalNAc(a1-3)]Gal(b1-3)GlcNAc(b1-3)GalNAc
# How it was run: as §1
# [6] = target: Fuc(a1-2)[GalNAc(a1-3)]Gal(b1-4)GlcNAc(b1-6)GalNAc
# How it was run: as §1
# [7] = target: Fuc(a1-2)[GalNAc(a1-3)]Gal(b1-4)[Fuc(a1-3)]GlcNAc
# How it was run: as §1
# [8] = target: Fuc(a1-2)[GalNAc(a1-3)]Gal(b1-4)[Fuc(a1-3)]GlcNAc(b1-3)GalNAc
# How it was run: as §1
# [9] = target: Fuc(a1-3)[Gal(b1-4)]GlcNAc(b1-2)Man
# How it was run: as §1
# [10] = target: Gal(a1-3)Gal(b1-4)[Fuc(a1-3)]GlcNAc(b1-2)Man(a1-3)[Gal(a1-3)Gal(b1-4)[Fuc(a1-3)]GlcNAc(b1-2)Man(a1-6)]Man(b1-4)GlcNAc(b1-4)GlcNAc
# How it was run: as §1
# [11] = target: Gal(a1-4)Gal(b1-3)GlcNAc(b1-2)Man(a1-3)[Gal(a1-4)Gal(b1-3)GlcNAc(b1-2)Man(a1-6)]Man(b1-4)GlcNAc(b1-4)GlcNAc
# How it was run: as §1
# Gal(b1-2)Gal = target: Gal(b1-2)Gal
# How it was run: as §1
# Gal(b1-3)GalNAc = target: Gal(b1-3)GalNAc
# How it was run: as §1
# [12] = target: Gal(b1-3)GlcNAc(b1-3)GalNAc
# How it was run: as §1
# [13] = target: Gal(b1-3)[Neu5Ac(b2-6)]GalNAc
# How it was run: as §1
# [14] = target: Gal(b1-4)GalNAc(a1-3)[Fuc(a1-2)]Gal(b1-4)GlcNAc
# How it was run: as §1
# Gal(b1-4)Glc6S = target: Gal(b1-4)Glc6S
# How it was run: as §1
# [15] = target: Gal(b1-4)GlcNAc(b1-2)Man(a1-6)[GlcNAc(b1-2)Man(a1-3)]Man(b1-4)GlcNAc(b1-4)GlcNAc
# How it was run: as §1
# [16] = target: Gal(b1-4)GlcNAc(b1-2)[Gal(b1-4)GlcNAc(b1-6)]Man(a1-6)[Gal(b1-4)GlcNAc(b1-2)Man(a1-3)]Man(b1-4)GlcNAc(b1-4)GlcNAc
# How it was run: as §1
# [17] = target: Gal(b1-4)GlcNAc(b1-3)Gal(b1-4)GlcNAc(b1-2)Man(a1-3)[Gal(b1-4)GlcNAc(b1-3)Gal(b1-4)GlcNAc(b1-2)Man(a1-6)]Man(b1-4)GlcNAc(b1-4)GlcNAc
# How it was run: as §1
# [18] = target: Gal(b1-4)GlcNAc(b1-3)Gal(b1-4)GlcNAc(b1-2)[Gal(b1-4)GlcNAc(b1-3)Gal(b1-4)GlcNAc(b1-6)]Man(a1-6)[Gal(b1-4)GlcNAc(b1-3)Gal(b1-4)GlcNAc(b1-2)Man(a1-3)]Man(b1-4)GlcNAc(b1-4)GlcNAc
# How it was run: as §1
# [19] = target: Gal(b1-4)GlcNAc(b1-3)Gal(b1-4)GlcNAc(b1-3)Gal(b1-4)GlcNAc(b1-2)Man(a1-3)[Gal(b1-4)GlcNAc(b1-3)Gal(b1-4)GlcNAc(b1-3)Gal(b1-4)GlcNAc(b1-2)Man(a1-6)]Man(b1-4)GlcNAc(b1-4)[Fuc(a1-6)]GlcNAc
# How it was run: as §1
# [20] = target: Gal(b1-4)GlcNAc(b1-3)Gal(b1-4)GlcNAc(b1-3)Gal(b1-4)GlcNAc(b1-3)Gal(b1-4)GlcNAc(b1-2)[Gal(b1-4)GlcNAc(b1-3)Gal(b1-4)GlcNAc(b1-3)Gal(b1-4)GlcNAc(b1-3)Gal(b1-4)GlcNAc(b1-6)]Man(a1-6)[Gal(b1-4)GlcNAc(b1-3)Gal(b1-4)GlcNAc(b1-3)Gal(b1-4)GlcNAc(b1-3)Gal(b1-4)GlcNAc(b1-2)Man(a1-3)]Man(b1-4)GlcNAc(b1-4)[Fuc(a1-6)]GlcNAc
# How it was run: as §1
# [21] = target: Gal(b1-4)GlcNAc(b1-3)Gal(b1-4)GlcNAc(b1-3)[Gal(b1-4)GlcNAc(b1-3)Gal(b1-4)GlcNAc(b1-6)]GalNAc
# How it was run: as §1
# [22] = target: Gal(b1-4)GlcNAc(b1-6)GalNAc
# How it was run: as §1
# [23] = target: Gal(b1-4)GlcNAc(b1-6)[Gal(b1-3)]GalNAc
# How it was run: as §1
# [24] = target: Gal3S(b1-4)[Fuc(a1-3)]GlcNAc6S
# How it was run: as §1
# Gal6S(b1-4)GlcNAc = target: Gal6S(b1-4)GlcNAc
# How it was run: as §1
# GalNAc(a1-3)Gal = target: GalNAc(a1-3)Gal
# How it was run: as §1
binder,measurement,setting,value
B1,glycan array binding signal (z-score),Fuc(a1-2)Gal,-0.231
same,glycan array binding signal (z-score),[1],0.072
same,glycan array binding signal (z-score),[2],-0.333
same,glycan array binding signal (z-score),[3],2.57
same,glycan array binding signal (z-score),Fuc(a1-2)Gal(b1-4)GlcNAc,-0.459
same,glycan array binding signal (z-score),Fuc(a1-2)[Gal(a1-3)]Gal,-0.947
same,glycan array binding signal (z-score),[4],0.045
same,glycan array binding signal (z-score),[5],2.07
same,glycan array binding signal (z-score),[6],0.209
same,glycan array binding signal (z-score),[7],-0.301
same,glycan array binding signal (z-score),[8],1.08
same,glycan array binding signal (z-score),[9],-0.217
same,glycan array binding signal (z-score),[10],2.47
same,glycan array binding signal (z-score),[11],-0.21
same,glycan array binding signal (z-score),Gal(b1-2)Gal,-0.099
same,glycan array binding signal (z-score),Gal(b1-3)GalNAc,-0.306
same,glycan array binding signal (z-score),[12],-0.204
same,glycan array binding signal (z-score),[13],2.39
same,glycan array binding signal (z-score),[14],-0.193
same,glycan array binding signal (z-score),Gal(b1-4)Glc6S,2.4
same,glycan array binding signal (z-score),[15],0.102
same,glycan array binding signal (z-score),[16],-1.26
same,glycan array binding signal (z-score),[17],2.29
same,glycan array binding signal (z-score),[18],0.736
same,glycan array binding signal (z-score),[19],0.256
same,glycan array binding signal (z-score),[20],0.024
same,glycan array binding signal (z-score),[21],1.4
same,glycan array binding signal (z-score),[22],-0.146
same,glycan array binding signal (z-score),[23],0.35
same,glycan array binding signal (z-score),[24],0.49
same,glycan array binding signal (z-score),Gal6S(b1-4)GlcNAc,-0.372
same,glycan array binding signal (z-score),GalNAc(a1-3)Gal,-0.246
